Measured values reported in the antibiotic and cytotoxicity screens of Wong et al. (2023).
Out of some 39,000 compounds screened, about 3,300 (8.5%) were called active. The sample holds actives, similar compounds and a random draw of the others, so the mix is not that of the screen.

These compounds were tested on HepG2 (assay: cytotoxicity call (relative viability < 0.9)). Settings: 10 µM.

SMILES	cytotoxicity call
C[C@H](CO)N1C[C@H](C)[C@H](CN(C)Cc2ccc3c(c2)OCO3)OCCCC[C@H](C)Oc2ccc(NC(=O)C3CCCCC3)cc2C1=O	inactive
Cc1n[nH]c(NCc2ccco2)nc1=O	inactive
COCC(=O)N1C[C@H](C)[C@H](OC)CN(C)C(=O)c2ccc(NC(=O)c3ccc(OC)cc3)cc2OC[C@@H]1C	inactive
COc1ccc(S(=O)(=O)Nc2ccc3c(c2)CC(=O)N([C@@H](C)CO)C[C@@H](C)[C@H](CN(C)C)O3)cc1	inactive
C[C@H](NC(=O)[C@H]1N[C@H]2c3ccc(-c4ccc(C(=O)N(C)C)cc4)c(=O)n3C[C@H]2[C@@H]1CO)c1ccccc1	inactive
C[C@H](CO)N1C[C@H](C)[C@H](CN(C)Cc2ccc(-c3ccccc3)cc2)Oc2ccc(NS(=O)(=O)c3ccccc3)cc2CC1=O	active
C[C@@H]1CN([C@H](C)CO)C(=O)c2cc(NC(=O)Nc3ccccc3)ccc2O[C@@H](C)CCCCO[C@H]1CN(C)C(=O)NC1CCCCC1	active
CC(=O)NCCCC[C@@H]1NC(=O)[C@@H]2C[C@H](C(=O)NCCCCCCNC(=O)CS)[C@H](c3ccc(O)cc3)N2C1=O	inactive
C[C@@H]1CN(CCO[Si](C)(C)C(C)(C)C)C(=O)c2cc(NC(=O)Nc3ccccc3)ccc2O[C@@H](C)CCCCO[C@H]1CN(C)S(=O)(=O)c1ccc(F)cc1	inactive
C#CC1(O)CCC2C3CCc4cc(O)ccc4C3CCC21C (stereo not drawn)	active
C[C@@H]1CN([C@H](C)CO)C(=O)c2cc(NC(=O)NC3CCCCC3)ccc2O[C@@H]1CN(C)Cc1ccc(-c2ccccc2)cc1	active
Nc1cccc(C2=NCCN2)c1	inactive
C[C@@H]1CCCCO[C@H](CN(C)Cc2ccc(C(=O)O)cc2)[C@H](C)CN([C@@H](C)CO)C(=O)c2cc(NC(=O)Nc3ccccc3)ccc2O1	inactive
CC1(C)CCC(CN2CCN(c3ccc(C(=O)NS(=O)(=O)c4ccc(NCC5CCOCC5)c([N+](=O)[O-])c4)c(Oc4cnc5[nH]ccc5c4)c3)CC2)=C(c2ccc(Cl)cc2)C1	inactive
COc1ccc(NC(=O)N(C)C[C@H]2Oc3c(NC(=O)Nc4ccc(C(F)(F)F)cc4)cccc3C(=O)N([C@@H](C)CO)C[C@H]2C)cc1	active
C[C@H](CO)N1C[C@H](C)[C@H](CN(C)Cc2ccc(C(=O)Nc3ccccc3N)cc2)Oc2c(NC(=O)Nc3ccccc3)cccc2C1=O	inactive
Cc1cc2nc3c(=O)[nH]c(=O)nc-3n(CC(O)C(O)C(O)COP(=O)([O-])O)c2cc1C.[Na+] (stereo not drawn)	active
C[C@@H]1CCCCO[C@H](CN(C)Cc2ccc(Cl)c(Cl)c2)[C@@H](C)CN([C@H](C)CO)C(=O)c2cc(NS(C)(=O)=O)ccc2O1	inactive
COc1ccc([Si](C)(C)[C@@H]2[C@@H](CCO)O[C@]3(C(=O)N(Cc4cccc(N5CCCCC5=O)c4)c4ccccc43)[C@H]2C)cc1	inactive
O=C(C[C@@H]1C[C@H]2c3cc(NS(=O)(=O)c4ccc(F)cc4)ccc3O[C@H]2[C@H](CO)O1)NCc1ccccc1	inactive
O=C(O)C=CC(=O)O.OCCOCCN1CCN(C2=Nc3ccccc3Sc3ccccc32)CC1	inactive
Cc1ccc(S(=O)(=O)Nc2ccc3c(c2)C(=O)N([C@@H](C)CO)C[C@@H](C)[C@H](CN(C)S(=O)(=O)c2ccc(F)cc2)OCCCC[C@@H](C)O3)cc1	inactive
COc1ccc(S(=O)(=O)N(C)C[C@H]2OCc3cn(nn3)CCCC(=O)N([C@H](C)CO)C[C@@H]2C)cc1	inactive
C[C@@H]1CN([C@@H](C)CO)C(=O)c2c(c3ccccc3n2C)-c2ccccc2CO[C@@H]1CN(C)Cc1ccc(-c2ccccc2)cc1	inactive

SMILES	cytotoxicity call
CC(=O)N(O)CCCCNC(=O)CCC(=O)N(O)CCCCCNC(=O)CCC(=O)N(O)CCCCCN	inactive
C[C@H]1CN([C@@H](C)CO)C(=O)c2cccc(NC(=O)C3CCOCC3)c2O[C@H]1CN(C)S(=O)(=O)c1ccccc1	inactive
Cl.N=C(N)n1cccn1	inactive
COc1ccc(NC(=O)Nc2ccc3c(c2)C(=O)N([C@@H](C)CO)C[C@@H](C)[C@@H](CN(C)C(=O)C2CCCCC2)OCCCC[C@H](C)O3)cc1	inactive
COc1ccc(C#Cc2ccc3c(c2)[C@]2(C(=O)N3)[C@H](C(=O)N3CCN(c4ncccn4)CC3)[C@H]3C(=O)O[C@H](c4ccccc4)[C@H](c4ccccc4)N3[C@@H]2c2ccccc2OCCO)cc1	inactive
C[C@@H]1CN([C@@H](C)CO)C(=O)c2cc(NC(=O)c3ccccc3)ccc2O[C@@H](C)CCCCO[C@H]1CN(C)C(=O)Nc1ccc2c(c1)OCO2	inactive
C[C@H](CO)N1C[C@H](C)[C@@H](CN(C)C(=O)Nc2ccc(C(F)(F)F)cc2)Oc2c(NC(=O)Nc3ccc(C(F)(F)F)cc3)cccc2C1=O	active
C[C@H]1CN([C@@H](C)CO)C(=O)c2c(c3ccccc3n2C)-c2ccccc2CO[C@@H]1CN(C)C(=O)c1cc(Cl)cc(Cl)c1	inactive
C[C@H](CO)N1C[C@H](C)[C@H](CN(C)Cc2ccc3c(c2)OCO3)OCCCC[C@H](C)Oc2ccc(NS(=O)(=O)c3ccc(Cl)cc3)cc2C1=O	inactive
CSCC[C@H](NC(=O)[C@@H](N)Cc1c[nH]c2ccccc12)C(=O)N[C@@H](CC(=O)O)C(=O)N[C@@H](Cc1ccccc1)C(N)=O	inactive
C[C@@H]1CN([C@H](C)CO)C(=O)c2cc(NS(=O)(=O)c3ccc(Cl)cc3)ccc2O[C@@H]1CN(C)Cc1ccc(-c2ccccc2)cc1	active
C[C@@H]1[C@@H]([Si](C)(C)F)[C@H](CC(=O)N2Cc3ccccc3C[C@H]2CO)O[C@@]12C(=O)N(c1ccccc1)c1ccccc12	inactive
CN(C)C(=O)C[C@@H]1CC[C@@H](NC(=O)C2CCOCC2)[C@H](CO)O1	inactive
COc1ccc(NC(=O)Nc2ccc3c(c2)C(=O)N([C@@H](C)CO)C[C@@H](C)[C@H](CN(C)S(=O)(=O)c2ccc(C)cc2)OCCCC[C@@H](C)O3)cc1	inactive
C[C@@H]1CN([C@H](C)CO)C(=O)c2cc(NC(=O)C3CCCCC3)ccc2O[C@@H](C)CCCCO[C@H]1CN(C)S(=O)(=O)c1ccc(F)cc1	inactive
C[C@H](CO)N1C[C@H](C)[C@@H](CN(C)C(=O)CCN2CCCCC2)Oc2ncc(C#Cc3ccccc3)cc2C1=O	inactive
CC(C)=CCC/C(C)=C/CC/C(C)=C/CC/C(C)=C/CO	inactive
C[C@H]1CC/C=C\[C@H]2O[C@@]34C=CCN(CCN5CCOCC5)C(=O)[C@H]3N(CCCO)C(=O)[C@@H]4[C@@H]2C(=O)O1	inactive
Cc1ccc(-c2ccc3c(c2)O[C@@H](CN(C)C(=O)Nc2ccc(C(F)(F)F)cc2)[C@@H](C)CN([C@H](C)CO)S3(=O)=O)cc1	active
C[C@@H]1CN([C@H](C)CO)C(=O)c2cc(NS(=O)(=O)c3cccs3)ccc2O[C@H]1CN(C)S(=O)(=O)c1cccs1	active
O=S(=O)(NCCN(C/C=C/c1ccc(F)cc1)C/C=C/c1ccc(F)cc1)c1cccc2cnccc12	inactive
C[C@H](CO)N1C[C@H](C)[C@H](CN(C)C(=O)c2ccccn2)Oc2cc(C#Cc3ccc(F)cc3)ccc2S1(=O)=O	inactive
COc1ccc(S(=O)(=O)N(C)C[C@H]2OCCCC[C@@H](C)Oc3ccc(NC(=O)Nc4ccc(F)cc4)cc3C(=O)N([C@H](C)CO)C[C@@H]2C)cc1	active
Cc1cccc(S(=O)(=O)N2C[C@@H](O)COC[C@@H]3O[C@@H](CC(=O)NCCCN4CCOCC4)CC[C@H]32)c1	inactive

SMILES	cytotoxicity call
O=C(CCCCCC(=O)N/N=C/[C@H](O)[C@@H](O)[C@@H](O)[C@H](O)CO)NO	inactive
COc1ccc(CN(C)C[C@H]2OCCCC[C@@H](C)Oc3ccc(NS(=O)(=O)c4ccc(Cl)cc4)cc3C(=O)N([C@@H](C)CO)C[C@H]2C)cc1	active
C[C@H]1CN([C@@H](C)CO)C(=O)Cc2cc(NC(=O)Nc3ccc(C(F)(F)F)cc3)ccc2O[C@@H]1CN(C)Cc1ccncc1	active
COc1ccc2c3c([nH]c2c1)[C@H](CO)N(C[C@]13CN(CC2CCCCC2)C1)S(=O)(=O)c1cn(cn1)C	inactive
COc1cc(F)c(C(C)C)cc1-c1ccc(C(F)(F)F)cc1CN1C(=O)O[C@H](c2cc(C(F)(F)F)cc(C(F)(F)F)c2)[C@@H]1C	inactive
C[C@@H]1CN([C@@H](C)CO)C(=O)Cc2cc(NC(=O)c3ccncc3)ccc2O[C@@H]1CN(C)S(=O)(=O)c1cccs1	active
CCCN(C)C[C@H]1OCCCC[C@H](C)Oc2ccc(NC(=O)Nc3ccc(F)cc3)cc2C(=O)N([C@@H](C)CO)C[C@H]1C	inactive
CSCC[C@H](NC(=O)[C@H](Cc1c[nH]c2ccccc12)NC(=O)CNC(=O)[C@@H](NC(=O)[C@H](Cc1ccc(OS(=O)(=O)O)cc1)NC(=O)[C@H](CC(=O)O)NC(=O)[C@H](CCC(N)=O)NC(=O)[C@@H]1CCC(=O)N1)[C@@H](C)O)C(=O)N[C@@H](CC(=O)O)C(=O)N[C@@H](Cc1ccccc1)C(N)=O	inactive
C[C@H]1CN([C@@H](C)CO)C(=O)Cc2cc(NC(=O)CCN3CCOCC3)ccc2O[C@H]1CN(C)S(=O)(=O)c1cn(C)cn1	inactive
C[n+]1ccc(/C2=C3\C=CC(=N3)/C(c3cc[n+](C)cc3)=c3/cc/c4[n]3[Fe][n]3c2ccc3/C(c2cc[n+](C)cc2)=C2/C=CC(=N2)\C=4c2cc[n+](C)cc2)cc1	active
Cc1ccc(S(=O)(=O)Nc2ccc3c(c2)C(=O)N([C@H](C)CO)C[C@H](C)[C@@H](CN(C)C(=O)Nc2ccc(C(F)(F)F)cc2)OCCCC[C@@H](C)O3)cc1	inactive
O=C(C[C@H]1CC[C@H]2[C@@H](COC[C@H](O)CN2S(=O)(=O)c2cccc(F)c2)O1)NCCCN1CCOCC1	inactive
C[C@@H]1CN([C@H](C)CO)C(=O)c2cc(C#Cc3cccc(F)c3)cnc2O[C@@H]1CN(C)Cc1ccccn1	inactive
COc1ccc(CN(C)C[C@@H]2OCCCC[C@@H](C)Oc3ccc(NS(=O)(=O)c4ccc(OC)cc4)cc3C(=O)N([C@H](C)CO)C[C@@H]2C)cc1	inactive
C[C@@H]1CCCCO[C@@H](CN(C)C(=O)Nc2cccc3ccccc23)[C@@H](C)CN([C@@H](C)CO)C(=O)c2cc(NC(=O)Cc3ccccc3)ccc2O1	inactive
CC(C)N1C[C@@H](CNCc2ccc(Oc3ccccc3)cc2)Oc2c(NC(=O)c3ccncc3)cccc2C1=O	inactive
C[C@@H]1CN([C@@H](C)CO)C(=O)c2cc(NC(=O)Nc3ccc(F)cc3)ccc2O[C@@H](C)CCCCO[C@@H]1CN(C)S(=O)(=O)c1ccc(Cl)cc1	inactive
Cc1noc(C)c1S(=O)(=O)Nc1ccc2c(c1)C(=O)N([C@@H](C)CO)C[C@H](C)[C@H](CN(C)C(=O)Nc1ccc(C(F)(F)F)cc1)OCCCC[C@H](C)O2	inactive
C[C@H]1CN([C@@H](C)CO)C(=O)Cc2cc(NC(=O)Nc3ccc4c(c3)OCO4)ccc2O[C@@H]1CN(C)Cc1ccc(Oc2ccccc2)cc1	inactive
O=C(C[C@H]1CC[C@@H]2[C@H](COC[C@@H](O)CN2C(=O)c2ccncc2)O1)NC1CCC1	inactive
COCC#Cc1cnc2c(c1)C(=O)N([C@H](C)CO)C[C@H](C)[C@@H](CN(C)C(=O)Nc1ccc(OC)cc1)O2	inactive
Nc1cc(=O)nc(C(F)(F)F)[nH]1	inactive
C[C@@H]1CN([C@@H](C)CO)C(=O)c2cc(NC(=O)Nc3ccc4c(c3)OCO4)ccc2O[C@@H]1CN(C)S(C)(=O)=O	inactive
